Screens as filed in PubChem BioAssay.
Compounds with a hit are over-represented: about 19% of the library has one in this group of screens.
RORg inh: ROR gamma (mouse) transcription inhibition | Potency, µM (highest dose often 53.6 µM), usual class: inhibitors | P51450 | 310,000 tested, 5.4% active | Drosophila S2 Gal4-RORgamma UAS-luciferase reporter, 20 h | AID 2551; note: nearly all actives have a fitted effect of over 60% in size
Target sequence (P51450 whole entry, looked up, the tested form may be a part): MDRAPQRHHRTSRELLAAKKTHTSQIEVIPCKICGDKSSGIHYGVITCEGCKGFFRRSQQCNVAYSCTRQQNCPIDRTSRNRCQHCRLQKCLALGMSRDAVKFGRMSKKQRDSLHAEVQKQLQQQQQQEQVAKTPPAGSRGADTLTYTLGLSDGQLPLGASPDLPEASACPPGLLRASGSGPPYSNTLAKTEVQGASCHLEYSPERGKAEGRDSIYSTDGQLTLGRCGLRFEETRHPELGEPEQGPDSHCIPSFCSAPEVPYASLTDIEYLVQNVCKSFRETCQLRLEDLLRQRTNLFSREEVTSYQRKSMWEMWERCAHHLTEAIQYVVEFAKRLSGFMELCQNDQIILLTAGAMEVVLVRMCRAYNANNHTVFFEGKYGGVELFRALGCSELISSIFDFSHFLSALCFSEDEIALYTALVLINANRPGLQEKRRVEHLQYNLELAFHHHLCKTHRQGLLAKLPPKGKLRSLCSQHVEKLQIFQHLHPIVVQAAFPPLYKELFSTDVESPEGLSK
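In this cell-based reporter format, copper sulfate (700 uM final) drives Gal4–ROR gamma fusion expression from a metallothionein promoter in Drosophila Schneider cells; compounds preincubated 1 hr, reporter read after 20 hr at ambient temperature.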
TDP1 inh: TDP1 (human) enzyme inhibition. Q9NUW8. recombinant TDP1, AlphaScreen DNA substrate cleavage. Potency, µM (doses to about 130 µM), hits mostly inhibitors. 350,000 tested, 0.28% active; note: nearly all actives have a fitted effect of over 40% in size
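Tdp1 1 nM final; 15 min RT w/ cpd; substrate 15 nM, 5 min; beads 10 ug/ml, 10 min; AlphaScreen read. Neg ctrl: no enzyme.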
DT40 TDP1 CPT: growth inhibition of DT40 Tdp1-/-;hTDP1 cells with camptothecin (screen for TDP1 inhibitors); chicken DT40 Tdp1-/-;hTDP1 cells + 20 nM CPT, ATP luminescence, 48 h; Potency, µM (titrated, usually from 46.2 µM), actives largely listed as inhibitors; 420,000 tested, 12% active; note: nearly all actives have a fitted effect of over 55% in size
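Cell growth measured by CellTiter-Glo luminescence after a minimum 48 h, 37 C compound exposure with 20 nM CPT in Tdp1-knockout DT40 cells stably expressing hTDP1, seeded 400/well; qHTS titration format.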
Gal4-VP16 FLuc: inhibits Gal4-VP16 luciferase reporter, ROR gamma counter-screen; Drosophila S2 Gal4-VP16 UAS-luciferase, luminescence, 20 h; 310,000 tested, 3.5% active; Potency, µM (titrated, usually from 53.6 µM), actives largely listed as inhibitors;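 note: Gal4-VP16 expression switched on by copper sulfate through the metallothionein promoter; nearly all actives have a fitted effect of over 50% in size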
TDP1 cell noCPT: qHTS for Inhibitors of human tyrosyl-DNA phosphodiesterase 1 (TDP1): qHTS in cells in absence of CPT; DT40 Tdp1-/- hTDP1 cells, no CPT, ATP luminescence, 48 h; Potency, µM (doses to about 46.2 µM), most hits filed as inhibitors; 420,000 tested, 15% active; AID 686978, 2013; note: nearly all actives have a fitted effect of over 55% in size
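Luminescent ATP content (CellTiter-Glo) served as the growth readout. Knockout chicken DT40 cells expressing human TDP1 were exposed to compounds without camptothecin for a minimum 48 hr at 37 °C.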
Of the large screens only hits and unclear results are named; the others gave an inactive call. Calls come from the whole dose curve; as a rule, active = well fitted curve in the direction sought with a large enough effect; inconclusive = small, poorly fitted or top-dose-only effect, or another doubt; inactive = no such curve, though single readings can be large; an effect the other way counts as inactive or inconclusive.

COc1cccc(C(=O)N[C@@H](CCSC)c2nc3ccccc3[nH]2)c1	DT40 TDP1 CPT inconclusive
Cc1ccc(SCc2nc(-c3ccc(C(=O)NCC(C)c4ccccc4)cc3)oc2C)cc1 (configuration not stated)	DT40 TDP1 CPT 8.2µM, TDP1 cell noCPT 6.5µM (no result: RORg inh, Gal4-VP16 FLuc)
CCOCCc1nnc(NC(=O)c2cccs2)s1	none
CCCN1C(C(=O)c2ccccc2)=C(OC(=O)c2ccc(OC)cc2)c2ccccc2S1(=O)=O	DT40 TDP1 CPT 5.2µM, TDP1 cell noCPT 5.2µM (no result: RORg inh, Gal4-VP16 FLuc)
O=C(NCCc1ccccc1)c1ccc2c(c1)N(Cc1ccc(F)cc1)C(=O)c1ccccc1S2	TDP1 cell noCPT inconclusive (no result: RORg inh, Gal4-VP16 FLuc)
CCn1c(CSc2nc3ccccc3[nH]2)n[nH]c1=S	RORg inh inconclusive
O=C(CCS(=O)(=O)c1ccc(F)cc1)Nc1nnc(-c2ccc(F)cc2)o1	DT40 TDP1 CPT 13µM, TDP1 cell noCPT 16µM (no result: RORg inh, Gal4-VP16 FLuc)
COc1ccc(-c2nc(C)c(C(C)=O)n2O)cc1	TDP1 cell noCPT inconclusive
Cc1cc(C)c(S(=O)(=O)Nc2ccccc2C(F)(F)F)c(C)c1	none
CC1=C(C(=O)N2CCOCC2)CC(CC(=O)NCc2ccco2)C(=O)N1Cc1ccc(C(C)(C)C)cc1 (configuration not stated)	DT40 TDP1 CPT 29µM, TDP1 cell noCPT 21µM (no result: RORg inh, TDP1 inh, Gal4-VP16 FLuc)
COc1ccc(C(C)NC(=S)NCc2ccc(F)cc2)cc1 (configuration not stated)	RORg inh 5.6µM, DT40 TDP1 CPT 18µM, Gal4-VP16 FLuc 1µM, TDP1 cell noCPT inconclusive
O=C(Nc1nccs1)c1cnccn1	RORg inh inconclusive
Cc1c(Cl)cccc1NC(=O)C(C)n1nnc2sc3c(c2c1=O)CCCC3 (configuration not stated)	DT40 TDP1 CPT inconclusive (no result: RORg inh, Gal4-VP16 FLuc)
NC(=O)NC(=O)COC(=O)/C=C/c1cccc(Br)c1	none
COc1cc2c(cc1NC(=O)c1cc(-c3ccncc3)nc3ccc(C)cc13)oc1ccccc12	DT40 TDP1 CPT 23µM, TDP1 cell noCPT inconclusive
COc1cccc(COC(=O)c2c(C)nn(-c3ccccc3)c2Cl)c1OC	TDP1 cell noCPT inconclusive
COCCCNc1nc2c(c(=O)[nH]c(=O)n2C)n1CC(O)COc1ccccc1C (configuration not stated)	none
Cc1cccc(C(=O)N2CCC(=O)N(C(COCc3cccc(C(F)(F)F)c3)Cc3ccccc3)CC2)c1 (configuration not stated)	DT40 TDP1 CPT 29µM, TDP1 cell noCPT inconclusive
CSCCC(NS(=O)(=O)c1cccc(C(F)(F)F)c1)C(=O)N(C)Cc1ccc2c(c1)OCCO2 (configuration not stated)	DT40 TDP1 CPT inconclusive, TDP1 cell noCPT inconclusive
COC(=O)c1cc2occc2n1Cc1nc(-c2ccc(Cl)cc2)oc1C	DT40 TDP1 CPT inconclusive, TDP1 cell noCPT inconclusive
OCC1OC(n2cnc3c(NC4CCCC4)ncnc32)C(O)C1O (configuration not stated)	none (no result: RORg inh, TDP1 inh, Gal4-VP16 FLuc)
O=C(C(Cl)Cl)N1c2ccccc2OCC1c1ccccc1 (configuration not stated)	RORg inh inconclusive, DT40 TDP1 CPT 18.4µM, Gal4-VP16 FLuc inconclusive, TDP1 cell noCPT 14.6µM
O=C(Nc1ncc(Cc2ccc(Cl)cc2)s1)c1ccc2c(c1)CC(c1ccccc1)OC2=O (configuration not stated)	DT40 TDP1 CPT 4.6µM, TDP1 cell noCPT 7.3µM (no result: RORg inh, Gal4-VP16 FLuc)
CN1/C(=C/C=N/NC(=O)c2ccc([N+](=O)[O-])cc2)C(C)(C)c2ccccc21	RORg inh 1.8µM, DT40 TDP1 CPT inconclusive, Gal4-VP16 FLuc 2.2µM
CC1=C(C(=O)OC(C)C)C(c2ccccc2Cl)CC(=O)N1 (configuration not stated)	DT40 TDP1 CPT 21µM, TDP1 cell noCPT 12µM
O=C(Nc1ccc(F)cc1F)c1ccc2nc(N3CCOCC3)sc2c1	DT40 TDP1 CPT inconclusive, Gal4-VP16 FLuc inconclusive, TDP1 cell noCPT inconclusive (no result: TDP1 inh)
C=CCn1c(SCc2c(C)noc2C)nc2sc(C)c(C)c2c1=O	DT40 TDP1 CPT 21µM, TDP1 cell noCPT 18µM
CCOC(=O)C(NC(=O)CCl)(Nc1sc(C)c(CC)c1C#N)C(F)(F)F (configuration not stated)	DT40 TDP1 CPT inconclusive, TDP1 cell noCPT 6.5µM
Cn1cnc(S(=O)(=O)N2CCCCC2c2cc(C(=O)NCc3ccc(Cl)c(Cl)c3)no2)c1 (configuration not stated)	DT40 TDP1 CPT inconclusive, TDP1 cell noCPT 6.5µM (no result: RORg inh, TDP1 inh, Gal4-VP16 FLuc)
